# Screening data (PubChem)
# Most compounds without a hit are left out; they make up all but 7.9% or so of the library.
# KB-3-1 cytotox = KB-3-1 parental cell cytotoxicity | KB-3-1 viability, CellTiter-Glo ATP luminescence, 72 h | Potency, µM (series often up to 46.1 µM), usual class: cytotoxic | 1.4% of 400,000 active | AID 1347075; note: % is set by controls: 0 for no effect and ±100 for the full control effect; nearly all actives have a fitted effect of over 60% in size
#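 KB-3-1 cells, DMEM (no phenol red) + 10% FBS; compound by pin transfer, 72 h, 37 °C. Readout: CellTiter-Glo luminescence after 10 min. Data normalized, curve-fitted.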
# MCF10A rereplic = DNA re-replication induction in MCF 10a cells; AID 624296; MCF 10A DNA re-replication, Hoechst nuclear intensity, 48 h; Potency, µM (series often up to 46.1 µM), for inactives: at the top dose activity, positive = re-replication, hits mostly activators; 2.9% of 350,000 active; note: % of control where 0% means no effect; nearly all actives have a fitted effect of over 50% in size
# KB-V1 cytotox = kills drug-selected multidrug resistant KB-V1 cells; KB-V1 MDR cells viability, CellTiter-Glo, 72 h; Potency, µM (highest dose often 46.1 µM), actives largely listed as cytotoxic; 3.4% of 400,000 active; note: % is set by controls: 0 for no effect and ±100 for the full control effect; nearly all actives have a fitted effect of over 60% in size
#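 Luminescent ATP read-out (CellTiter-Glo, 10 min) measures survival of drug-selected KB-V1 MDR cells after 72 h, 37 degrees C compound exposure. Medium: phenol-red-free DMEM, 10% FBS. Values from fitted concentration-response curves.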
# HT1080-NT tox = kills 2HG-producing HT-1080-NT fibrosarcoma cells; HT-1080-NT fibrosarcoma viability, CellTiter-Glo ATP luminescence, 48 h; Potency, µM (series often up to 46.1 µM), for inactives: at the highest dose activity, negative = less viability, actives largely listed as cytotoxic; 1.6% of 360,000 active; AID 686970;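 note: NT is the 2HG producing partner of a matched IDH1 knockdown line; 0% = DMSO-treated cells and -100% = media-only wells without cells; nearly all actives have a fitted effect of over 55% in size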
#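 Viability of the 2HG-overproducing fibrosarcoma line after 48 hours of compound exposure at 37 degrees C was determined by luminescence with CellTiter-Glo, and concentration-effect curves were then fitted and categorized.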
# HT1080 IDH1KD tx = HT-1080 IDH1 knockdown cell toxicity (counter line); AID 686971; HT-1080 IDH1 knockdown viability, ATP luminescence, 48 h; 2% of 360,000 active; Potency, µM (top dose mostly 46.1 µM), for inactives: at the highest dose activity, negative = toxicity, usual class: cytotoxic;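 note: 0% = DMSO wells and -100% = cell-free medium wells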
#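 CellTiter-Glo luminescence after 48 h compound exposure at 37 degrees C of IDH1-knockdown HT-1080 cells in 5% FBS RPMI. %Activity scaled between DMSO wells and cell-free media wells, with curves fitted and assigned curve classes.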
# SW480 rerep = DNA re-replication induction in SW480 cells | AID 624297 | 1.8% of 340,000 active | SW480 DNA re-replication, Hoechst DNA content imaging, 48 h | Potency, µM (highest dose often 46.1 µM), for inactives: at the top dose re-replication activation, actives largely listed as activators; note: % of control where 0% means no effect; nearly all actives have a fitted effect of over 55% in size
#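 Image-based DNA-content assay: after two days of treatment, nuclei were labelled with the DNA dye Hoechst and imaged, and hits were compounds raising the count of nuclei showing high fluorescence intensity.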
# Active calls of the source: *; i = inactive; ? = inconclusive; . = no result given; [ ] = dose if it differs, or a comment. Calls come from the whole dose curve; as a rule, active = well fitted curve in the direction sought with a large enough effect; inconclusive = small, poorly fitted or top-dose-only effect, or another doubt; inactive = no such curve, though single readings can be large; an effect the other way counts as inactive or inconclusive. Potency is the fitted concentration of half-maximal effect.
SMILES,KB-3-1 cytotox,MCF10A rereplic,KB-V1 cytotox,HT1080-NT tox,HT1080 IDH1KD tx,SW480 rerep
Cc1nonc1NC(=O)CSc1nc(C2CCCCC2)nc2ccccc12,i,?,i,-18%,-14%,8.2µM*
O=C(NNC(=O)c1cccnc1SCc1cccc([N+](=O)[O-])c1)c1cccnc1,i,1%,?,-3%,-11%,-7%
CCN(CC)c1c2c(c(C#N)c3nc4ccccc4n13)CCC2,i,12%,3.7µM*,2%,6%,20%
CCOC(=O)NN1C(=O)c2ccccc2NC1c1cccnc1 (stereo not given),i,-5%,i,11%,12%,-48%
O=C(/C=C\c1ccco1)Nc1nc(-c2ccc3ccccc3c2)cs1,i,?,?,-15%,-26%,4%
C#CCn1c(=NC(=O)c2ccc(S(=O)(=O)N3CCc4ccccc4C3)cc2)sc2cc(S(N)(=O)=O)ccc21,?,4.1µM*,?,5.2µM*,8.2µM*,?
Cc1cc(NC(=O)CSc2nc(-c3ccc(Cl)cc3)cs2)no1,i,4%,i,?,?,22%
CCOC(=O)c1cccc(NC(=O)N2CC=C(c3c[nH]c4ccccc34)CC2)c1,i,.,i,.,.,.
Cc1ccc2c(c1)S/C(=C/c1ccc[n+](CCO)c1)N2C,2.6µM*,23%,i,-17%,?,-1%
COc1cccc(-n2c(=O)c3sc4ccccc4c3n(CC(=O)Nc3cccc(Cl)c3)c2=O)c1,i,.,i,.,.,.
C=CC(C)(C)c1c(O)c(CC=C(C)C)c(O)c2c(=O)c3ccc(O)c(O)c3oc12,?,23µM*,?,?,15µM*,?
COc1ccc(C2=Nc3ccccc3N(C(=O)c3ccc(C)cc3)C2C(=O)NCc2ccccc2)cc1 (stereo not given),i,.,?,1%,7%,.
O=C(C(=NNc1ccccc1)C(=S)Nc1ccccc1)c1ccccc1,i,.,i,?,24%,.
Cc1noc(C)c1C(=O)Nc1ccc(S(=O)(=O)N2CCC(C)CC2)cc1,i,-1%,?,-11%[9.24 µM],-2%,18µM*
CCN(CC)C(=O)C(Oc1ccc(S(=O)(=O)N2CCCC2)cc1[N+](=O)[O-])c1ccccc1 (stereo not given),i,?,i,0%,-4%,18%
CCc1cc2c(=O)n(Cc3ccco3)c(SCC(=O)NCC3CCCO3)nc2s1 (stereo not given),?,3%,2.6µM*,-30%,-7%,-2%
CCOc1cc2[nH]c(=O)n(CCCCCC(=O)NC(C)CC)c(=O)c2cc1OCC (stereo not given),i,.,i,.,.,.
CC(=O)Nc1c2c(nn1-c1ccc(Cl)cc1)CSC2,i,-5%,i,2%,0%,-7%
CCCCCc1ccc(OCCOCCn2c[n+](C)c3ccccc32)c(CCCCC)c1,18µM*,?,i,?,?,?
CC(C)=CCCC(C)CCO (stereo not given),i,13%,i,5%,-1%,-12%
CCOc1ccc(C(C(=O)NCCC(C)C)N(CCO)C(=O)c2snc(C(N)=O)c2N)cc1 (stereo not given),i,14%,i,5%,-2%,-2%
Oc1ccc(/C=C/c2ccnc3ccccc23)cc1,?,21µM*,i,?,?,18%
COc1ccc(OC)c(S(=O)(=O)Nc2cccc3c(O)cccc23)c1,i,2%,i,-2%,-13%,1%
CCCCc1c(-c2ccccc2OC)ncn1CCc1ccc(OC)cc1,?,.,9.2µM*,16µM*,?,.
N/C(=N/OC(=O)c1cccc([N+](=O)[O-])c1)c1cccc([N+](=O)[O-])c1,?,?,i,19%,26%,0%
SMILES,KB-3-1 cytotox,MCF10A rereplic,KB-V1 cytotox,HT1080-NT tox,HT1080 IDH1KD tx,SW480 rerep
CC1=NN(C(=O)c2csc(C)c2)C(O)(C(F)(F)F)C1 (stereo not given),i,0%,i,3%,2%,3%
Cc1cc2oc(=O)cc(CN(C)Cc3ccccc3F)c2cc1Cl,i,16%,i,5%,8%,7%
Cc1ccc(C(=O)N/C(=C\c2cccs2)C(=O)NC2CCCCC2)cc1,i,4%,18µM*,-1%,-2%,5%
Oc1c(CN2CCCCC2)cc(Br)c2cccnc12,13µM*,23µM*,?,?,?,?
COc1ccc(CCn2c(=N)c(C(=O)NCc3ccco3)cc3c(=O)n4ccccc4nc32)cc1,i,9.2µM*,23µM*,?,13µM*,14%
CCCC(O)(c1ccc(Cl)cc1)C(CN1CCOCC1)c1ccc(Cl)cc1 (stereo not given),?,?,16µM*,?,?,?
CCCN1C(=O)C(=O)c2cc(Cl)ccc21,i,21µM*,i,15µM*,15µM*,16µM*
COc1cc(C(=O)NC2CC3CCCC(C2)N3CC(=O)Nc2ccccc2)cc(OC)c1OC (stereo not given),i,-1%,i,1%,-10%,1%
CC(=NNC(=O)c1ccncc1)c1ccc(O)cc1O,?,?,i,-18%,?,?
CS(=O)(=O)N1Cc2ccccc2CC1C(=O)O (stereo not given),i,-1%,i,0%,-2%,-4%
O=C(CCN1CCN(C(c2ccccc2)c2ccccc2)CC1)N/N=C/c1ccc(O)cc1O,?,18%,i,?,?,13%
COc1cc(/C=N/Nc2ccccc2C(F)(F)F)ccc1O,i,2%,i,3%,2%,3%
CN1CCN(c2ccccc2NC(=O)c2ccc(OCc3ccccc3)cc2)CC1,?,11%,?,?,23µM*,?
COc1ccc(C(CNC(=O)/C=C/c2c(Cl)nc3ccccn23)N(C)C)cc1 (stereo not given),i,2%,i,-5%,-16%,0%
CCOc1ccc2ncc3c(-c4ccc(C)cc4)nn(-c4cccc(F)c4)c3c2c1,i,.,i,.,.,.
Cc1cccc(NC(=O)c2onc3c2CCCC3)c1C,?,18%,i,-2%,-15%,3%
Cc1cc(C)c(C(=O)OCc2csc(CC(=O)Nc3ccccc3C)n2)c(C)c1,i,0%,i,-5%,-4%,10%
CCCCCCCCN1C(=O)[C@H](CC(=O)NCc2ccc(C)o2)C[C@@]2(C(=O)OC)CCCCC=C12,i,.,?,?,?,.
